# Calls of active or inactive are those of the source. How the source made its calls: active means hit-call score of the fitted dose curve at least 0.9, where 1 is the maximum; inactive means score below 0.9.
# Assay: ATG_TA_CIS: Attagene CIS-FACTORIAL HepG2 Assay for human TA Basal Promoter (AID 2282964)
# Conditions: HepG2 Attagene CIS-factorial TA basal promoter reporter; actives raise or lower the signal
# Protocol: ATG_CIS is a cell-based, multiplexed-readout assay that uses HepG2, a human liver cell line, with measurements taken at 24 hours after chemical dosing in a 24-well plate.ATG_TA_CIS is one of 52 assay component(s) measured or calculated from the ATG_CIS assay. It is designed to make measurements of mRNA induction, a form of inducible reporter, as detected with fluorescence intensity signals by Reverse transcription polymerase chain reaction (RT-PCR) and Capillary electrophoresis technology.Data from the assay component ATG_TA_CIS was analyzed into 1 assay endpoint. This assay endpoint, ATG_TA_CIS, was analyzed with bidirectional fitting relative to DMSO as the negative control and baseline of activity. Using a type of inducible reporter, measures of mRNA for gain or loss-of-signal activity can be used to understand the background control at the transcription factor-level as they relate to the gene . Furthermore, this assay endpoint can be referred to as a secondary readout, because this assay has produced multiple assay endpoints where this one serves a background control function. To generalize the intended target to other relatable targets, this assay endpoint is annotated to the background measurement intended target family, where the subfamily is internal marker.
# Human liver HepG2 cells are transiently transfected with multiple reporter transcription units (MRTUs) in 6-well plates using FuGene 6 reagent (Roche; 3 ml FuGene/1 mg DNA). The MRTU constructs are regulated by a cis-regulating element (promoter). […] A major difference between the CIS and TRANS system is that in CIS activities of endogenous TFs are measured, whereas the TRANS assay evaluates changes in activities of exogenous, chimeric NR-Gal4 proteins. […] At the end of 24 hour incubation, total RNA was isolated using TriZol reagent (Invitrogen). The isolated RNA is then reverse-transcribed using oligo(dT) primer and Mo-MLV reverse transcriptase (Invitrogen) with DNAse I (Ambion) treatment for 30 min. The one-tenth of the produced cDNA was amplified by PCR using Taq DNA polymerase (Invitrogen) and two reporter sequence-specific primers. The PCR products were fluorescently labeled by primer extension with 6-arboxyfluorescein (6-FAM) 5'-labeled reporter sequence-specific primer (2 min at 95 C, 20 s at 68 C and 10 min at 72 C) and these products were digested with 5U of HpaI (New England Biolabs) for 2h at 37 C. The fragments were purified using Qiaquick PCR columns (Qiagen), analyzed on an ABI 3130xL genetic analyzer (Applied Biosystems) with peak positions identified by using a set of X-rhodamine (ROX)-labeled MapMarker1000 molecular weight standards (BioVentures). The raw capillary electrophoresis data was processed using Attagraph software (Attagene).
Compound,outcome,AC50
C=C1CC/C=C(\C)CC[C@@H]2[C@@H]1CC2(C)C,inactive,–
NNC(=O)OCc1ccccc1,inactive,–
C=C(C)C(=O)OCCC[Si](OC)(OC)OC,inactive,–
CCCCCCCCSCc1cc(C)c(O)c(CSCCCCCCCC)c1,inactive,–
O=C(O)c1cc2ccccc2cc1O,inactive,–
C=CC(C)(CCC=C(C)C)OC(=O)CC (stereo not given),inactive,–
CC(CO)(CO)[N+](=O)[O-],inactive,–
OC[C@H]1O[C@@H](O[C@H]2[C@H](O)[C@@H](O)[C@H](O)O[C@@H]2CO)[C@H](O)[C@@H](O)[C@H]1O,inactive,–
CCC(C)(CCCC(C)C)OC(C)=O (stereo not given),inactive,–
CCOC(=O)CC1(C)OCC(C)O1 (stereo not given),inactive,–
CCc1cccc(O)c1,inactive,–
Nc1ccc(N)c([N+](=O)[O-])c1,inactive,–
CC(=O)CCc1ccc(O)cc1,inactive,–
CC12CCC(C1)C(C)(C)C2O (stereo not given),inactive,–
O=C(O)C1=NN(c2ccc(S(=O)(=O)O)cc2)C(=O)C1,inactive,–
CC(=O)OC/C=C(C)/C=C/C=C(C)/C=C/C1=C(C)CCCC1(C)C,inactive,–
CC1=CCC(=C(C)C)CC1,inactive,–
NCCN1CCNCC1,inactive,–
CC(=O)CCC(=O)O,inactive,–
O=S1(=O)CC=CC1,inactive,–

Compound,outcome,AC50
CC(C)C(=O)c1ccccc1,inactive,–
CCOC(=O)C(=O)OCC,inactive,–
CC1(C)CC(N)CC(C)(CN)C1 (stereo not given),inactive,–
O=C(O)CS,inactive,–
COC(=O)c1cccc(C(=O)OC)c1,inactive,–
CCCCOCCOCCOCCO,inactive,–
CC(O)CNCC(C)O (stereo not given),inactive,–
CCCCOC(=O)C(C)OC(=O)CCC (stereo not given),inactive,–
C1=COCCC1,inactive,–
c1ccc(OCCOc2ccccc2)cc1,inactive,–
C=C1CC[C@H]2O[C@]2(C)CC[C@@H]2[C@@H]1CC2(C)C,inactive,–
NC(=O)NC(N)=O,inactive,–
CC(=O)CCC=C(C)CCC=C(C)C,inactive,–
CC/C(=C(\c1ccccc1)c1ccc(OCCN(C)C)cc1)c1ccccc1,inactive,–
O=S(=O)(O)c1cc(S(=O)(=O)O)c2c(N=Nc3ccccc3)c(O)ccc2c1,inactive,–
CC/C=C\CCCCO,inactive,–
CC(C)=CCCC(C)=CC(=O)O,inactive,–
C[C@H](CCC(=O)O)[C@H]1CC[C@H]2[C@@H]3CC[C@@H]4C[C@H](O)CC[C@]4(C)[C@H]3CC[C@]12C,–,25.3 µM (active)
C=CCOC(=O)/C=C\C(=O)OCC=C,inactive,–
O=c1cc(-c2ccc(O)cc2)oc2cc(O)cc(O)c12,inactive,–

# — PubChem BioAssay (EPA / NIEHS)
